# Screening data: PubChem, National Center for Advancing Translational Sciences (NCATS)
# Pf Dd2 growth: inhibitors of Plasmodium falciparum Dd2 growth; P. falciparum Dd2 growth, SYBR Green, 72 h; Potency, µM (titrated, usually from 28.9 µM), for the others: top-dose activity, negative = inhibition, most hits filed as inhibitors; 120,000 tested, 4.3% active; AID 1347417; active = well fitted inhibition curve with a large enough effect;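 note: plate controls were DMSO vehicle for no effect and reference drug for full effect; nearly all actives have a fitted effect of over 65% in size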
#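 Readout: SYBR Green fluorescence, 485 nm excitation, 535 nm emission, after ~16 h lysis at 37C. Before that, Dd2-infected red cells (2.5% hematocrit) grew 72 h with compound, 29 uM top final concentration.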
# Numbers without * were called inactive; i = inactive; [ ] = remark or other dose. Only a selection was taken, and hits are over-represented in it overall. Potency is the fitted concentration of half-maximal effect.
SMILES,Pf Dd2 growth
CC(=O)C1=C(c2cccc([N+](=O)[O-])c2)N(C(C)=O)n2c(nnc2-c2ccc(C)cc2)S1,15%
Cc1ccc(CN2C(=O)C3(c4ccccc42)N(c2ccc(C)c(Cl)c2)C(=O)CS3(=O)=O)cc1 (centres undefined),-8%
COc1ccc(C2Cn3cnc(C(=O)N4CCC(C(=O)Nc5ccc(C)cc5C)CC4)c3CO2)cc1 (centres undefined),-9%
CN1C(=O)C(CC(=O)NCCCN2CCc3ccccc3C2)=C2CCCCC21 (centres undefined),-22%
CCCCN(C)C(=O)c1csc(N2CCN(c3ccccc3)CC2)n1,11µM*
Cc1noc2c(NCCc3ccccn3)cc(-c3ccccn3)nc12,-10%[44.1 µM]
O=C(Cn1ncc2c3ccccc3n(Cc3ccc(F)cc3)c2c1=O)NCCCN1CCCCC1,5µM*
Cc1cn2nnc(C(=O)N3CCC(C(=O)Nc4ccc(C)c(C)c4)CC3)c2c(=O)[nH]1,i
COc1ccc(-c2nc3cc(C)ccc3cc2CN2CCC[C@H]2C(N)=O)cc1OC,-6%
CCn1c(=O)c2c(cc(C)n2C)n(CC(=O)Nc2ccc(OC)c(Cl)c2)c1=O,i
O=C(c1ccc2c(c1)N(Cc1ccc(Cl)cc1)C(=O)c1ccccc1S2(=O)=O)N1CCc2ccccc21,i
O=C(NCC1(COc2cnccn2)C[C@@H](O)[C@@H](O)C1)N1CCOCC1 (some centres undefined),18%[44.1 µM]
COc1ccccc1NC(=O)c1c(NC(=O)Cc2ccccc2)sc2c1CCC(C(C)(C)C)C2 (centres undefined),33%
CCCCN1C(=O)C(O)(c2c(C)[nH]c3ccccc23)c2cc(Br)ccc21 (centres undefined),11µM*
COc1ccccc1OCCNC(=O)CCC1CCN(C(=O)c2ccccc2F)CC1,i
COc1cccc(CC(=O)N2CCC(c3n[nH]c(=O)n3Cc3ccc(F)cc3)CC2)c1,-4%
Cc1nc(C(=O)N2CCOc3c(O)cc(-c4cccc(Cl)c4)cc3C2)c(C)o1,-19%
COc1ccc(S(=O)(=O)N2CCCCC2)cc1C(=O)Nc1cccc(C(F)(F)F)c1,i
Cc1ccc(-c2noc([C@@H]3CCCN3C(=O)c3ccc(C(C)(C)C)cc3)n2)cc1,54%
CCOC(=O)C1(Cc2ccc(F)cc2F)CCCN(C(=O)c2c(C)nc3ncccn23)C1 (centres undefined),-12%
COCCn1c(SCC(=O)c2c(C)[nH]c3ccccc23)nc2cc(C(=O)NC(C)C)ccc2c1=O,-27%
COc1ccccc1C(=O)Nc1ccc2nc(SCC(=O)N(C)c3ccccc3)sc2c1,8.9µM*
O=C(Nc1cc(Cl)ccc1Cl)c1cc2nc(-c3ccc4c(c3)OCO4)cc(C(F)(F)F)n2n1,38%
O=C(c1cc(-c2ccc(F)cc2)n[nH]1)N1CC2CC(C1)[C@H]1CCCC(=O)N1C2 (some centres undefined),-9%
Cc1c(Cl)cccc1NC(=O)Cn1cccc1-c1nc(-c2ccc(F)cc2)no1,87%
SMILES,Pf Dd2 growth
COCCNC(=O)[C@@H]1C[C@@H](O)CN1C1CCN(C(=O)c2nn(C)c3ccccc23)CC1,-10%
CN(C)c1cccc(C(=O)NC2CCCN(c3cc(-c4ccc(F)cc4)[nH]n3)C2)c1 (centres undefined),i
Cc1ccc(Nc2c3c(nc4ccccc24)CCC3)cc1F,i
COc1ccc(S(=O)(=O)c2c(Nc3ccc(C)cc3C)sc(C(=O)c3ccc(F)cc3)c2N)cc1,11µM*
Cc1cccc(-c2nc(SCCCOc3ccc(Cl)c(C)c3)n3[nH]c(=O)cc3n2)c1,i
O=C1COCCN1C1CCN(Cc2cccnc2)CC1,14%[44.1 µM]
CCCN1CCC2(Cc3ccccc3CN(C(C)=O)C2)C1 (centres undefined),-3%
Cc1c(CC(=O)NCC2CCCOC2)c2c(n1CC(C)C)CC(C)(C)CC2=O (centres undefined),-19%
Cc1noc(C)c1[S+](=O)([O-])N1CCn2ncc(C(=O)N3CCOCC3)c2C1,13%
O=C1[C@H]2CN(Cc3ccc(Cl)cc3)C[C@H]2C(=O)N1Cc1ccc2c(c1)OCO2,-4%
Cc1nc(-c2cccc(Cl)c2)n(CC(=O)NC(C)C)c(=O)c1CCO,-12%
COc1ccc(CCN2Cc3cc(NC(=O)Cc4ccccc4)ccc3OC(C)C2=O)cc1 (centres undefined),-7%
CN(C)CCCC(=O)NC[C@@H]1CC[C@H]2C[C@@H]1C2(C)C,10µM*
CC1(c2ccccc2)N(Cc2cccnc2)C(=O)OC12CCN(C(=O)c1ccc(Oc3ccccc3)cc1)CC2 (centres undefined),6.3µM*
Cc1nnnn1CCCN1CCC2(CCC(=O)N(CC(C)O)C2)CC1 (centres undefined),-22%
Cc1ccc(C)c(N2CCN(CCCNC(=O)Cn3ncc4c5ccccc5n(C)c4c3=O)CC2)c1,-26%
c1ccc(CN2CCNc3cnc(-c4ccc(N5CCOCC5)cc4)cc3C2)cc1,i
CCN(C(=O)Cn1nc2n(c1=O)CCCCC2)c1ccccc1,308%
COCCN1C(=O)CS(=O)C12CCN(S(=O)(=O)c1ccccc1)CC2 (centres undefined),3%
CNCC(=O)N1CCc2ncnc(N3CCSCC3)c2CC1,2%
CN(Cc1ccc(-c2ccccc2)cc1)C(=O)c1ccccc1Cl,-18%
C[C@H]1CCCN1C(=O)c1nnc(COc2ccc(Cl)cc2)n1-c1ccccc1,-12%[44.1 µM]
Cc1cn2nc(-c3nc(C4CCCN(C(=O)c5ccc(C)s5)C4)no3)cc2c(=O)[nH]1 (centres undefined),-12%
CCn1cnnc1-c1nn(C)c2c1CN(C(=O)c1nn(C)c3ccccc13)CC2,-28%
COc1ccc(OC)c(NCc2cccn2-c2nnc(N3CCC(C)CC3)s2)c1,-11%
SMILES,Pf Dd2 growth
CC(=O)NCCCC(=O)N1CCN(C2CCNCC2)C(=O)C1,40%
Cn1cc(S(=O)(=O)N2CCCCC2)cc1C(=O)NCc1ccc(Cl)cc1,11µM*
CCC(=O)N1CCc2c(C(=O)NCc3cc(OC)ccc3OC)cccc21,i
O=C(N[C@@H]1CCN(Cc2nc3c(s2)CCCC3)C[C@H]1O)c1ccccn1,25%
CCOC(=O)c1c(NC(=O)c2ccc(S(=O)(=O)N(C)C3CCCCC3)cc2)sc2c1CCN(C(C)C)C2,11µM*
Cc1cc(C(=O)NC2CCCc3c2[nH]c2c(Cl)cccc32)c2c(C)noc2n1 (centres undefined),i
CCOc1ccccc1CNCc1cccn1-c1nnc(N2CCN(c3ccccc3)CC2)s1,7.1µM*
O=C(Nc1cccc(-c2nnc3n2CCCC3)c1)c1ccccc1Cl,5.6µM*
CCNC(=O)N[C@@H]1C=C[C@@H](c2c(C)nn(-c3ccc(C(C)(C)C)cc3)c2C)C1,-5%[44.1 µM]
COCCC1(C(=O)O)CCCN(C(=O)c2cc(F)ccc2OC)C1 (centres undefined),-3%
CCn1c(=N)n(CCOc2ccc(Br)cc2)c2ccccc21,5µM*
O=C(Cn1nnnc1CN1CCOCC1)N1CCN(c2ccc(Cl)cc2)CC1,-13%
CCC1=C(c2ccc(C)cc2)S(=O)(=O)N=C1N1CCC(C(=O)NCCc2ccc(Cl)cc2)CC1,8.9µM*
O=C(c1ccccc1)N1CCC(c2nnc3n2C(C(=O)N2CCOCC2)CC3)CC1 (centres undefined),9%
COc1ccc(CN[C@H]2[C@H](O)[C@@H](N3CCN(C)CC3)[C@@H]3OC[C@H]2O3)cc1,-10%[44.1 µM]
Cn1cccc1C(=O)N1CCC(c2[nH]ncc2Cc2ccccc2)CC1,7%
CCC(=O)N(C1CCOCC1)C1CCN(S(=O)(=O)c2cn(C)cn2)CC1,-18%
Cc1cc(Cn2cc3c4c(cccc42)[C@H](CC(C)C)N[C@H](C(=O)NCc2ccc(C)o2)C3)no1,13µM*
CCN(Cc1nc(C)no1)C(=O)c1cc(COc2ccccc2F)[nH]n1,-11%
